MsrA inhibitor: inhibitors of bovine MsrA; purified bovine MsrA, absorbance read-out; inhibition, % at 15.5 µM; 360,000 tested, 0.75% active; AID 651718;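 also: 0% = vehicle wells with enzyme and 100% = reference inhibitor wells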
14-3-3 Bad inh: disrupts binding of bovine 14-3-3 zeta to phospho-Bad peptide. TR-FRET 14-3-3zeta/Dy647-pBad peptide displacement, 1 h. inhibition, % at 21.7 µM. 220,000 tested, 0.71% active;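 active = inhibition above about 70%, limit read from the data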;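 also: 0% = full 14-3-3 plus peptide FRET controls and 100% = background without 14-3-3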
Target sequence (P63103 whole entry, looked up): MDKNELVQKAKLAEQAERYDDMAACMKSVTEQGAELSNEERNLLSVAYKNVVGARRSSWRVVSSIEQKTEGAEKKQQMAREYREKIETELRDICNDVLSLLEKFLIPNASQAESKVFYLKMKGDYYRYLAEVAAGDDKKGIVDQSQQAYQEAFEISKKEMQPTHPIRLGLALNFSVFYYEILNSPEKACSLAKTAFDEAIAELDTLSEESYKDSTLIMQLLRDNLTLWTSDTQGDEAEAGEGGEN
p-CIP stab down: compounds decreasing mouse p/CIP protein stability. 290,000 tested, 0.01% active. Q05BA5. F442A p/CIP-EGFP cells, EGFP fluorescence, 16 h. AID 1984. decrease of EGFP signal, % at 10 µM;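 active = EGFP signal decrease of at least 30% at 10 µM or well 3 SD below plate mean, unless failing retest; inactive = the rest, including hits failing retest or dose response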
bovine MsrA act: activators of bovine methionine sulfoxide reductase A | purified bovine MsrA, absorbance read-out | activation, % at 10.6 µM | 360,000 tested, 0.3% active | AID 602163; in the data active = activation above about 7.5%;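 also: 0% = vehicle and 100% = reference activator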
MsrA inh confirm: bovine MsrA inhibition, confirmed. shares compounds with MsrA inhibitor. purified bovine MsrA, absorbance read-out. inhibition, % at 15.5 µM. 2,300 tested, 41% active. AID 651822;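 also: coupled to thioredoxin reductase with NADPH and selenocystamine and DMSO as substrate; 0% = vehicle only and 100% = full effect of reference inhibitor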
* marks the source's active call; other numbers are inactive results; . = not tested or not shown. This is a sample that favours compounds with a hit; in the whole collection about 1.4% have one here. Rule as the data show it, unless noted: active = inhibition above about 4.5%; inactive = the rest.

SMILES | MsrA inhibitor | 14-3-3 Bad inh | p-CIP stab down | bovine MsrA act | MsrA inh confirm
O=c1[nH]c(=S)n(Cc2ccc(F)cc2)c(O)c1C=NCc1cccnc1 | 4.8* | 2 | 0 | -8 | 4
O=c1[nH]c(=S)n(Cc2ccc(F)cc2)c(O)c1C=NCC1CCCO1 (centres undefined) | 5.7* | -22 | -11 | -4 | 3
Cc1ccccc1-c1ccc2n1Cc1cnnn1-c1ccccc1-2 | 5.5* | . | . | -4 | 0
CCC1(Cc2ccccc2)C(=O)NC(=S)N(C)C1=O (centres undefined) | 0 | . | . | -1 | .
CCN(CC)c1ccc(N=Cc2c(O)n(-c3ccccc3C)c(=O)[nH]c2=O)cc1 | 0 | -12 | -10 | 0 | .
O=c1[nH]c(=O)n(-c2cccc(Cl)c2)c(O)c1C=NCCCN1CCOCC1 | 13* | -11 | 0 | -1 | 6.8*
CC(C)n1c(O)c(C=NCc2ccccc2)c(=O)[nH]c1=S | 5.2* | 0 | 1 | -5 | 2
ClCCN(CCCl)c1ccc(C=NNc2ncccn2)cc1 | 6.2* | . | . | -10 | 7.4*
O=C(CCCc1ccccc1)NCCc1cnc[nH]1 | -1 | . | 3 | -4 | .
Cc1ccccc1-n1c(O)c(C=Nc2ccc3c(c2)OCO3)c(=O)[nH]c1=O | 4.7* | -15 | -17 | -4 | 3
O=c1[nH]c(=S)n(C2CC2)c(O)c1C=NCC1CCCO1 (centres undefined) | 6.2* | 0 | 0 | -7 | 3
O=C(N/N=C/c1c(O)n(CCc2ccccc2)c(=O)[nH]c1=O)c1ccccc1O | 4.9* | -8 | -14 | -6 | 4
CCCCCCC(=O)c1c(O)n(-c2ccc(OC)cc2)c(=O)[nH]c1=O (tested in a mixture with another compound) | -1 | 6 | -17 | -1 | .
O=c1[nH]c(=S)n(Cc2ccc(F)cc2)c(O)c1/C=N/N1CCCCC1 | 2 | 7 | -8 | -1 | .
CCOP(=O)(CCP(=O)(OCC)OCC)OCC.C[CH2][Sn]([Cl])([Cl])[CH2]C | 56* | . | . | -9 | 51*
N/C(=N\N=C\c1ccc(O)cc1O)N[N+](=O)[O-] | 4 | -6 | 0 | -6 | .
CCn1nc(/C=C/c2ccccc2)nc2c(=O)n(C)c(=O)nc1-2 | 5.3* | -17 | 11 | -6 | 4.6*
O=C(NN=Cc1ccc(N(CCCl)CCCl)cc1)C(=O)c1c[nH]c2ccccc12 | 6.0* | . | . | -8 | 2
O=c1[nH]c(=O)n(-c2ccc(Br)cc2)c(O)c1C=NCCN1CCCCC1 | -1 | 0 | -5 | -2 | .
ClCCN(CCCl)c1ccc(C=Cc2ccncn2)cc1 | 1 | . | . | -5 | .
CC(C)(C)c1cc([N+](=O)[O-])cc(C(C)(C)C)c1O | 22* | -7 | -2 | . | 18*
C=CCn1c(O)c(/C=C/C=Nc2ccccc2)c(=O)[nH]c1=O | 5.7* | -8 | -20 | 0 | 1
O=C(N/N=C/c1c(O)n(CCc2ccc(F)cc2)c(=O)[nH]c1=O)c1ccccc1 | 0 | -4 | -6 | 4 | .
CCOP(=O)(OCC)OCC | 1 | . | . | -8 | .
CC(=O)c1cccc(OCC(=O)N2CCN(CC(=O)Nc3cccc(F)c3)CC2)c1 | -2 | . | . | -2 | .
SMILES | MsrA inhibitor | 14-3-3 Bad inh | p-CIP stab down | bovine MsrA act | MsrA inh confirm
C[C@@H]1CN([C@@H](C)CO)C(=O)CCCn2nncc2CO[C@@H]1CN(C)C(=O)Oc1cccc2ccccc12 | -1 | . | . | -1 | .
CCOC(=O)c1cc(C(O)(C(=O)OC)C(F)(F)F)c(/N=C/N(C)C)o1 (centres undefined) | 6.8* | -14 | -15 | -14 | 3
N/C(=N\[N+](=O)[O-])N/N=C/c1ccc(O)cc1 | 5.3* | -3 | -6 | -7 | 4
ClCCN(CCCl)c1ccc(C2=NCCc3ccccc32)cc1 | 0 | . | . | 0 | .
CC(C)n1c(=O)c(C=Nc2ccc(F)cc2)c(O)n(Cc2ccco2)c1=O | 5.7* | 3 | -16 | -2 | 2
CC(=O)OC1C(O)C(C)OC(OC2C(OC(=O)C3CCC4C(C3)OC3(CC(OC(=O)/C=C/c5ccccc5)C(C)CO3)C43CO3)OC(C)C(O)C2OC(C)=O)C1O (centres undefined) | 0 | . | . | -1 | .
O=C1c2ccccc2-n2nnc(-c3ccccc3)c2C2c3ccccc3CCN12 (centres undefined) | -1 | . | . | -10 | .
O=C(/C=C/C=C/c1ccccc1)CC1(O)C(=O)Nc2ccccc21 (centres undefined) | 7.2* | 1 | -9 | -4 | 5.6*
COC(=O)C1=C(c2c(C)noc2C)C[C@@H]2CC[C@H]1N2C(=O)NCCNC(C)=O | -1 | . | . | -2 | .
CC(=O)/C=C/c1ccccc1 | -1 | . | . | 0 | .
Cn1ncc(Cl)c1C(=O)N1CCC2(CC1)OCCO2 | 2 | . | -14 | -6 | .
FC(F)(F)c1ccc(CNCCc2ccc3c(c2)OCO3)cc1 | 1 | . | -6 | -6 | .
COc1ccc(Cn2c(O)c(/C=N/NC(=O)c3ccccc3O)c(=O)[nH]c2=O)cc1 | 6.2* | 0 | 1 | -4 | 5.4*
N#Cc1ncc(N=Cc2ccc(N(CCCl)CCCl)cc2)s1 | 5.0* | . | . | -8 | 6.2*
Cc1c(N=Cc2c(O)n(Cc3ccc(F)cc3)c(=O)[nH]c2=O)c(=O)n(-c2ccccc2)n1C | 4.9* | -10 | 2 | -2 | 3
C[C@]12CC[C@@H](O)CC1=CCC1C2CC[C@@]2(C)C1C[C@@H](F)[C@@H]2O (some centres undefined) | 1 | . | . | -2 | .
